Test results: PubChem BioAssay AID602323 (The Scripps Research Institute Molecular Screening Center, 2012)
Values without a mark were called inactive. No rule for the calls is given here.

Tested on: 80kDa SH
Assay: serine hydrolase inhibition in mouse brain membranes, late-stage follow-up, selectivity assay for DAGLb inhibitor project, biochemical, gel-based competitive ABPP, fluorescence, set 2 (AID 602323)
Details: mouse brain membrane, at 1 µM, stronger effect = higher value

Molecule O=C(N1CCCCC1Cc1ccccc1)n1cc(-c2ccc(-c3ccccc3)cc2)nn1 (stereo unspecified) has an inhibition of 10%.
